Screens deposited in PubChem by National Center for Advancing Translational Sciences (NCATS).
Pf Dd2 inh: inhibitors of Plasmodium falciparum Dd2 growth. P. falciparum Dd2 growth, SYBR Green, 72 h. Potency, µM (doses to about 28.9 µM), for inactives: at the highest dose activity, negative = inhibition, hits mostly inhibitors. 120,000 compounds, 4.3% hits. AID 1347417; active = well fitted inhibition curve with a large enough effect;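 also: plate controls were DMSO vehicle for no effect and reference drug for full effect; nearly all actives have a fitted effect of over 65% in size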
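Readout: SYBR Green fluorescence, 485 nm excitation, 535 nm emission, after ~16 h lysis at 37C. Before that, Dd2-infected red cells (2.5% hematocrit) grew 72 h with compound, 29 uM top final concentration.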
Numbers without * were called inactive; i = inactive; [ ] = another dose, or the depositor's remark. The sample as a whole holds a higher share of hits than the screen did. Potency is read from the fitted curve at half-maximal effect.

SMILES	Pf Dd2 inh
Nc1nc2c(c(NC3CC3)n1)CCN(C(=O)CCCn1cncn1)CC2	-1%
COc1ccc(-c2nc3ccc(C)cn3c2Nc2ccc3c(c2)OCO3)cc1	17%
Cc1nc(C)c(C(=O)N2CCC(N3C(=O)C4(CCCCC4)C3c3ccccc3)CC2)s1 (stereo not given)	13µM*
O=C1C2=C(Nc3ccccc3SC2c2ccc(C(F)(F)F)cc2)c2ccccc21 (stereo not given)	4.5µM*
COc1ccc(C(CNC(=O)COc2ccc(Cl)c(C)c2)N2CCOCC2)cc1 (stereo not given)	3.5µM*
CCOc1ccc(NC(=O)CC2C(=O)N(c3ccccc3)C(=O)N2C2CCCC2)cc1 (stereo not given)	-10%
O=C(c1ccccc1)N1Cc2[nH]cnc2C[C@H]1c1nc(-c2ccc(Cl)cc2)no1	i
CC1(c2ccccc2)N(Cc2ccccc2C#N)C(=O)OC12CCN(C(=O)Cc1ccc(O)cc1)CC2 (stereo not given)	i
N#Cc1cccc(CN2C[C@@H](CO)[C@H](NC(=O)c3ccccc3)C2)c1	-17%
NC(=O)[C@@H](Cc1ccccc1)NC(=O)C1=C[C@@H](NC(=O)c2cnccn2)[C@@H](O)[C@H](O)C1	-3%[44.1 µM]
Cc1ccc(-n2ncc(C(=O)N3CCN(c4ccccc4F)CC3)c2C2CCN(C(=O)OC(C)(C)C)CC2)cc1C	3%
Cc1cccc(NC(=O)Cn2ccn3nc(-c4ccc(F)cc4)c(CO)c3c2=O)c1	2%
COc1cccc(N2C(=O)NC(=NC3CCCC3)C23CCN(Cc2ccc(F)cc2)C3)c1 (stereo not given)	13µM*
Cn1c(CN2CCCCC2)nc2cc(NC(=O)c3ccc(Cl)cc3)ccc21	-14%
Cc1cc(OCCN2CCOCC2)c(C)c2c1CC[C@@H]([C@H](C)C(=O)NCc1cccnc1)C2	i
Cc1ccc(CNC(=O)c2cc(S(=O)(=O)N3CCCCC3)cn2C)cc1	-21%
O=C1CCCN1CCCn1ccnc1-c1cc2n(n1)CCCNC2	4%
Cc1cc(C)cc(C(=O)Nc2cccc(-c3nnc4n3CCCC4)c2)c1	3.2µM*
CNC(=O)[C@@H]1C[C@H](n2cc(CNC(=O)Nc3cc(F)ccc3F)nn2)CN1	2%
Cc1cc(C(=O)N2C[C@@H]3CCCN4CCC[C@@H]([C@H]34)[C@H]2CCCC(=O)N2CCOCC2)nn1C	-21%
O=C(Nc1ccccc1)C1=NO[C@@H]2CN(Cc3ccc4[nH]ccc4c3)C[C@H]12	-2%[44.1 µM]
O=C(CCN1CCCCO1)N1CCc2onc(-c3ccc(F)c(F)c3)c2C1	-19%
c1ccc(CN2CCCC3(CC(c4ccccn4)=NO3)C2)nc1 (stereo not given)	107%
Cn1nccc1C(=O)N1CCCN(S(=O)(=O)c2ccccc2)CCC(=O)NCC1	6%
COc1ccc(-c2noc(-c3cccn3CC(=O)Nc3ccc(C)c(C)c3)n2)cc1F	i
SMILES	Pf Dd2 inh
O=C(CN1CC2CC(C1)[C@H]1CCCC(=O)N1C2)NCCc1ccccc1 (stereo not given in full)	-4%
CC(C)[C@H]1CN(CCC(=O)O)C[C@@H]1NC(=O)CCC1CCCC1	-9%
COc1ccc(N2CCN(S(=O)(=O)c3ccc(-c4ccno4)cc3OC)CC2)cc1	54%
Cc1ccc(Cn2cc(S(=O)(=O)c3ccc(Cl)cc3)c(=O)c3cc4c(cc32)OCO4)cc1	-1%
CCOc1ccc(NC(=O)Cn2cc(C(=O)c3ccccc3)c(=O)c3cc4c(cc32)OCO4)cc1	-1%
FC(F)(F)c1ccc(N2C3CCC2CN(Cc2ccc(-c4ccsc4)cc2)C3)cc1	2%
O=C(N1CCN(S(=O)(=O)c2ccc3c(c2)CCC3)CC1)N1CC2CC(C1)[C@H]1CCCC(=O)N1C2 (stereo not given in full)	i
Cc1ccc(NC(=O)c2sc3nc(-c4cccs4)ccc3c2N)cc1F	-4%
O=C(c1ccncc1)N1CCCC(COc2ccccc2C(=O)N2CCOCC2)C1 (stereo not given)	-5%
CCNc1ncc(-c2nc3cc(S(=O)(=O)NC(C)C)ccc3n2C(C)C)cn1	-11%
CN1CCC(NC(=O)c2ccc3c(c2)n(Cc2ccc(F)cc2)c(=O)c2ccnn23)CC1	2.5µM*
O=C(NCCN1CCCCC1)c1ccc(Cn2c(SCc3ccccc3)nc3cccnc32)cc1	5µM*
COc1ccc2c(CNCc3cccs3)c(C(=O)O)n(Cc3ccc(C)cc3)c2c1	-6%
CCNC(=O)c1c(NC(=O)COc2ccc(F)cc2)sc2c1CCCC2	-2%
O=C(NCCc1cnc[nH]1)C1CCN(C2CCCCC2)CC1	i
O=C(CCN1CCOC(C(F)(F)F)C1)NCc1ccccc1Cl (stereo not given)	-11%
COc1ccc(C(=O)Nc2ccc(-c3noc([C@@H]4CCCN4Cc4ccco4)n3)cn2)cc1	-1%
Cc1ccc(-c2[nH]ncc2CN)cc1	-24%
CCNC(=O)N1CCCN(C(=O)C2CC2)C(c2ccccc2)CC(=O)NCC1 (stereo not given)	12%
O=C1NCC2(CCN(Cc3ccc(F)cc3)CC2)Oc2ccccc21	-12%
O=C(C1CCN(S(=O)(=O)c2cccs2)CC1)N1CCN(c2cccc(Cl)c2)CC1	-15%
Cc1ccc(NC(=O)CC2Nc3ccccc3NC2=O)cc1C (stereo not given)	-6%
CCc1ccc(-n2c(=O)c3c(C)c(C(=O)N(C)C)sc3n(Cc3cccc(C)c3)c2=O)cc1	31%
O=C(Cn1c(=O)n(Cc2ccc(C(=O)NCc3ccc4c(c3)OCO4)cc2)c(=O)c2ccccc21)Nc1ccccc1F	i
CN(C)c1ccc(-c2nnc([C@H]3CCN(Cc4ccco4)C3)o2)cc1	7.9µM*
